Entries with a potency or affinity are not part of this list. Records with an inconclusive call do not appear. The source made the active and inactive calls.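 Rule for the calls: active = compounds lowering the FRET ratio whose fitted half-maximal concentration is at most twice their top tested dose; inconclusive = flat partial drop between 30 and 70 percent, or bad fit; inactive = the rest.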
Molecular target: Voltage-dependent L-type calcium channel subunit alpha-1D (Homo sapiens) (UniProt Q01668)
Assay: inhibitors of CaV1.3 ICDI-IQ binding, dose response, cell-based, HEK293, YFP-IQ/CFP-ICDI FRET, cherry-picks (AID 1053205);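 note: 0% = median of neutral control wells and -100% = median of positive control wells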
Details: HEK293 YFP-IQ/CFP-ICDI FRET ratio, 10 min; series mostly up to 35 µM; FRET change, negative = inhibition: at the top concentration

Voltage-dependent L-type calcium channel subunit alpha-1D (Homo sapiens), sequence (Q01668 whole entry, looked up): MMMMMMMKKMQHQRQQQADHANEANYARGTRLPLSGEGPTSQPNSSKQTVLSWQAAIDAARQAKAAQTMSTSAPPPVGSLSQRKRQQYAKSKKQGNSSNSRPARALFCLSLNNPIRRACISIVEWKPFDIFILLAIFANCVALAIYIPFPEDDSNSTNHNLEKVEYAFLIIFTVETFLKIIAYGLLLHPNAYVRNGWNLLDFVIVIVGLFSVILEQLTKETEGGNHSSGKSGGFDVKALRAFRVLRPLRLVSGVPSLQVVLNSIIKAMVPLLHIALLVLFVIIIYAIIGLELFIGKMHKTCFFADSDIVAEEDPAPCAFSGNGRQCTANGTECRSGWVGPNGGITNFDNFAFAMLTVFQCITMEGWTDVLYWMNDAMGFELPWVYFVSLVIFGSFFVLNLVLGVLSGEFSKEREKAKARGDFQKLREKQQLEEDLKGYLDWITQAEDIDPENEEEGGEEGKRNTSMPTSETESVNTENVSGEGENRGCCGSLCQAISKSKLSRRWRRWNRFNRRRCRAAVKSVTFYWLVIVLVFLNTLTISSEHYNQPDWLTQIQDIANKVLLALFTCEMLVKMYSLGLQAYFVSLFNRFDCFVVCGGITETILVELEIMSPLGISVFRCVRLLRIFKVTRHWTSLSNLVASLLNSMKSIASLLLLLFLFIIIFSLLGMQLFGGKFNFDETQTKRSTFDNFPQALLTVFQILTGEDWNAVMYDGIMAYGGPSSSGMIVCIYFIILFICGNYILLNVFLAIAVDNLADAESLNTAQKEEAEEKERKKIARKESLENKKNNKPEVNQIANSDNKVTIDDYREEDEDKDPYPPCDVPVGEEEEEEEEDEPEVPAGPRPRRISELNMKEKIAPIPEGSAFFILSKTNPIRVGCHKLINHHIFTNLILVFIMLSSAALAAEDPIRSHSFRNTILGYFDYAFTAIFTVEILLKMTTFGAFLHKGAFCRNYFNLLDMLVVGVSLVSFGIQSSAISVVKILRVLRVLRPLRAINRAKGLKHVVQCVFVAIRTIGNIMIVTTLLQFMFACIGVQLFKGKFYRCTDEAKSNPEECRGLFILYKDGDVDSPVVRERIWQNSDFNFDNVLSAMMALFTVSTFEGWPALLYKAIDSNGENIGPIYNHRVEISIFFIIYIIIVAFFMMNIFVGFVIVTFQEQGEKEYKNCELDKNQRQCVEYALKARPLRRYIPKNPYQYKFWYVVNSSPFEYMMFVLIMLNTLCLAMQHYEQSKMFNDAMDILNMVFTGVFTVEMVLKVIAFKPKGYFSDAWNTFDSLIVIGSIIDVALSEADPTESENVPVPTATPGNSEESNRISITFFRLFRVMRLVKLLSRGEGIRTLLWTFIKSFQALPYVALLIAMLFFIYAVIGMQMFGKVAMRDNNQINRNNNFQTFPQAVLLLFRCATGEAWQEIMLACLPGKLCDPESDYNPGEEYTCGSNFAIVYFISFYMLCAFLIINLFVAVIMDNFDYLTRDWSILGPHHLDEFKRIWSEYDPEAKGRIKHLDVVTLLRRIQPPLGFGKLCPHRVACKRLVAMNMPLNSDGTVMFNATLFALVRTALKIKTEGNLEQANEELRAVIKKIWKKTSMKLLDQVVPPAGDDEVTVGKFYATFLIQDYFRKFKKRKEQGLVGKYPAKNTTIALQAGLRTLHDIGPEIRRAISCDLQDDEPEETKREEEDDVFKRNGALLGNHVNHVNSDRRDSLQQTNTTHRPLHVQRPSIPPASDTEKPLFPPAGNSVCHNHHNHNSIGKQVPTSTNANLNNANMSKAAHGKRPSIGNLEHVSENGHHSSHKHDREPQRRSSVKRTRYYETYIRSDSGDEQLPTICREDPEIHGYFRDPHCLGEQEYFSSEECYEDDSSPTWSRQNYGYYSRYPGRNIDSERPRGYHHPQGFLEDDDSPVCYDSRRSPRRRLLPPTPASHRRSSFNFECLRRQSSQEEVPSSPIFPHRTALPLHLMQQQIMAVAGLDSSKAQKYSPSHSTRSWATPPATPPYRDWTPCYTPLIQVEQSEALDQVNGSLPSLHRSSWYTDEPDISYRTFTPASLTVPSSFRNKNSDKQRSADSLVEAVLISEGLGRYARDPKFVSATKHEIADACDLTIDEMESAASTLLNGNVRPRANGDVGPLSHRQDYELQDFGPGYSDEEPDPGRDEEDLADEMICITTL

FRET change, negative = inhibition, inactive:
CCOC(=O)c1oc2c(CN3CCN(CCO)CC3)c(O)c(CC)cc2c(=O)c1-c1nc2ccccc2s1 38.5%
CCOc1ccc(-n2c(SCC(=O)Nc3nccs3)nnc2-c2ccoc2C)cc1 -21.4%
Cc1c(Nc2c3ccccc3nc3ccccc23)c(=O)n(-c2ccccc2)n1C 8.67%
CCOC1=NN(c2ncc(C(F)(F)F)cc2Cl)C(=O)C1 19%
CN1CCN(c2nc3ccccn3c(=O)c2/C=C(\C#N)S(=O)(=O)c2ccccc2)CC1 37.4%
COc1ccc(C(=O)Oc2cc(N)n(S(=O)(=O)c3ccccc3)n2)cc1 0.324%
CCOC(=O)c1c(C)n(C)c2ccc(OCC(O)CN3CCC(C)CC3)cc12 (configuration not stated) 10.5%
COCCNC(=O)c1cc2c(=O)n3cccc(C)c3nc2n(Cc2ccncc2)c1=N 405%
Cc1ccc(-c2nc3ccsc3c(=O)[nH]2)cc1 22.7%
Nc1nc(-c2cc(O)ccc2[N+](=O)[O-])cc(-c2ccccc2)c1[N+](=O)[O-] 191% [at 16 µM]
CCN(CC)CCCNc1nc(C)cc(COC)c1C#N -0.747%
CCN(c1ccccc1)S(=O)(=O)c1ccc(OC)c(NC(=O)CN(C)C)c1 10.1%
COc1ccc(CCNC(=O)CSc2cn(Cc3cccc(C)c3)c3ccccc23)cc1OC -2.31%
CCOC(=O)c1cc2c(=O)n3ccccc3nc2n(C(C)C)c1=NC(=O)c1ccco1 208% [at 8 µM]
Cc1cc2cc(CNC(=O)c3ccco3)ccc2n1C 152%
O=C(NNc1cc(N2CCCC2)nc(N2CCCC2)n1)c1ccc([N+](=O)[O-])cc1 -22.5%
N#Cc1c2ccc(O)cc2n2ccccc12 435%
CCOc1ccc(C2C(C#N)=C(N)Oc3cc(O)ccc32)cc1OCC (configuration not stated) 102%
CC1(C)CC(=O)C2=C(C1)OC(N)=C(C#N)[C@@H]2c1ccccc1[N+](=O)[O-] 5.07% [at 16 µM]
Cc1c(C(=O)NCc2cccc([N+](=O)[O-])c2)sc(=O)n1Cc1cccc(F)c1 -14.7%
CCCOc1c(Br)cc(C2C3=C(CCCC3=O)N(C)C3=C2C(=O)CCC3)cc1OC 109% [at 16 µM]
CCCCn1nc(NC(=O)c2cccs2)c2cc3cc(OC)ccc3nc21 490%
CSCCC1(C(=O)O)NC(c2ccccc2O)C2C(=O)N(C(C)C)C(=O)C21 (configuration not stated) 13%
CC(=O)Oc1ccc(C(=O)Nc2cc(C)on2)cc1 58.3%
CCc1ccccc1S(=O)(=O)Cc1ccc(C(=O)N2CCN(c3ccccc3OC)CC2)o1 11%
Cc1cccn2c(=O)c3cc(C(=O)NCc4ccc(F)cc4)c(=N)n(CCCN4CCOCC4)c3nc12 90.3%
CCN1C(=O)c2cccc3c(S(=O)(=O)N(C)C)ccc1c23 252%
CC(=O)c1cccc(-c2ccnc3c2CC(C(=O)NCc2ccc(F)c(F)c2)O3)c1 (configuration not stated) 33.7%
Cc1noc(C)c1S(=O)(=O)N(CC(=O)N1CCCCCC1)c1ccc(C(C)C)cc1 150%
CCc1nc(SCC(=O)c2ccccc2)c2ccccc2n1 44.6%
O=C(Nc1ccc(-c2ccco2)cc1)C1CCCN(Cc2ccco2)C1 (configuration not stated) 77%
CCOc1ccc(NC(=O)CN(C)C(=O)CCCNC(=O)c2ccc(Cl)cc2)cc1OCC 6.84%
CC(C)CCN(CCC(C)C)CC(O)Cn1c2ccccc2c(=O)c2ccccc21 (configuration not stated) 20.5%
CC1CC(C)CN(CCCNC(=O)CCC(=O)N2CC(C)Oc3ccccc32)C1 (configuration not stated) 4.52%
Cc1ccc(OCC(=O)NNc2c3ccccc3nc3ccccc23)cc1 8.32%
C=CCn1c(=N)c(C#N)cc2c(=O)n3ccccc3nc21 148% [at 16 µM]
O=C(CCCn1c(=O)c2sccc2n(Cc2cc(=O)n3ccccc3n2)c1=O)NCc1ccco1 3.52%
